From PubChem BioAssay (NCI)
The panel holds about 83,000 compounds, 20% with a hit somewhere; the sample as a whole holds those more often.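 Method: cells in 96-well plates; compound added at one concentration; 48 h incubation; percent growth measured; values under 10 scored active.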 Unmarked numbers belong to inactive results. Calls of active or inactive are those of the source.

Legend:
Assay in all cases: NCI-60 one-dose screen, 48 h (100 = growth as untreated, 0 = no growth, -100 = all killed)
NCI-H226 lung = settings: 10 µM
HOP-62 NSCLC = settings: 10 µM
NCI-H460 lung = settings: 10 µM
A549/ATCC NSCLC = settings: 10 µM
COLO 205 colon = settings: 10 µM
DU-145 prostate = settings: 10 µM
K-562 leukemia = settings: 10 µM
SF-539 CNS = settings: 10 µM
HCT-15 colon = settings: 10 µM
HT29 colon = settings: 10 µM
SNB-75 CNS = settings: 10 µM
SNB-19 CNS = settings: 10 µM
U251 CNS = settings: 10 µM
PC-3 prostate = settings: 10 µM
LOX IMVI melanoma = settings: 10 µM
MOLT-4 leukemia = settings: 10 µM
SR leukemia = settings: 10 µM
RPMI-8226 leukemia = settings: 10 µM
SK-OV-3 ovarian = settings: 10 µM
MDA-MB-468 breast = settings: 10 µM unless noted

Row | Compound | growth (NCI-H226 lung) [%] | growth (HOP-62 NSCLC) [%] | growth (NCI-H460 lung) | growth (A549/ATCC NSCLC) [%] | growth (COLO 205 colon) | growth (DU-145 prostate) [%] | growth (K-562 leukemia) [%] | growth (SF-539 CNS) | growth (HCT-15 colon) [%] | growth (HT29 colon) | growth (SNB-75 CNS) | growth (SNB-19 CNS) [%] | growth (U251 CNS) | growth (PC-3 prostate) | growth (LOX IMVI melanoma) | growth (MOLT-4 leukemia) | growth (SR leukemia) | growth (RPMI-8226 leukemia) | growth (SK-OV-3 ovarian) [%] | growth (MDA-MB-468 breast)
1 | Cn1cc(-c2nnc(N)nc2-c2c[nH]c3ccc(F)cc23)c2cc(Br)cnc21 | 89.3 | 56.8 | 39.7% | 66.2 | 72.6% | 89.4 | 42.8 | 64.5% | 59.8 | 71.6% | 59.1% | 58.3 | 57.1% | 56.8% | 47% | 4.34% (active) | 9.16% (active) | 59.1% | 98.8 | 13.8%
2 | Cc1cc(N=C2NC(=O)S/C2=C\c2ccc(F)cc2)n[nH]1 | 17.1 | 26.7 | 5.74% (active) | 18.9 | 19.2% | 30 | 15.4 | 4.62% (active) | 13.9 | 6.68% (active) | 2.65% (active) | 27.4 | 5.06% (active) | 6.14% (active) | -59.8% (active) | 10.5% | 8.59% (active) | -14.7% (active) | 44.3 | -5.57% (active)
3 | O=C(Nc1ccc(OCC(=O)c2ccc(Cl)cc2)cc1)Nc1ccc(Cl)c(C(F)(F)F)c1 | 38 | 47.6 | 27.6% | 24.3 | -49.4% (active) | 66.2 | 65.3 | 47.3% | 23.6 | 33.6% | 51.5% | 21.3 | 35.6% | 7.67% (active) | -37.8% (active) | 45.3% | 39.5% | 12.2% | 33 | 26%
